Most compounds without a hit are left out; they make up all but 6.7% or so of the library.
Pf Dd2 inh: P. falciparum Dd2 growth inhibitors, primary screen, SYBR Green fluorescence, single dose replicates. 72 h; stronger effect = lower value. activity change, % at 10 µM. 94,000 tested, 2.3% active. AID 1159554, 2015; in the data active means activity change below about -80%
T cruzi growth: T. cruzi intracellular proliferation inhibitors, primary screen, cell-based, beta-gal Tulahuen parasites, NIH3T3 host, luminescence. T. cruzi beta-gal in NIH3T3, GalScreen luminescence, 90 h. inhibition, % at 8.34 µM. 77,000 tested, 5.9% active. AID 624255, 2012;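 active means mean inhibition above about 93%, with at least 55% of replicates each passing it, limit read from the data, passing the limit was not always enough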
C diff HTS: C. difficile growth inhibitors, primary screen, HTS; Clostridium difficile clinical isolate growth, OD600, 24 h; stronger effect = lower value; growth activity, negative = inhibition, % at 16 µg/mL (by protocol); 86,000 tested, 0.25% active;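 active means mean growth activity at or below -80% and every replicate also at or below -80%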;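 further: 0% = DMSO wells and -100% = levofloxacin 16 µg/mL wells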
Numbers without * were called inactive.

What do the screens show for `Cc1ccc(S(=O)(=O)N(C)C[C@H]2OCCCC[C@H](C)Oc3ccc(NC(=O)Nc4ccc(C(F)(F)F)cc4)cc3C(=O)N([C@@H](C)CO)C[C@@H]2C)cc1`?
Pf Dd2 inh: -73; C diff HTS: 4

What do the screens show for `C[C@H]1CN([C@@H](C)CO)C(=O)CCCn2cc(nn2)CO[C@@H]1CN(C)Cc1ccccc1`?
Pf Dd2 inh: 2; T cruzi growth: -21

What do the screens show for `COc1ccc(CN2CC3(CCN(S(=O)(=O)c4ccc(C)cc4)CC3)c3c([nH]c4cc(OC)ccc34)[C@@H]2CO)cc1`?
Pf Dd2 inh: 17

How did CCS(=O)(=O)N1CC2(CN(Cc3ccccc3F)[C@@H](CO)c3[nH]c4cc(OC)ccc4c32)C1 do in these assays?
Pf Dd2 inh: -87*; C diff HTS: -1

How did CN(C)CC(=O)N[C@@H]1C=C[C@@H](CC(=O)NCc2ccc(Cl)cc2)O[C@H]1CO do in these assays?
Pf Dd2 inh: 4; T cruzi growth: -7; C diff HTS: -2

Results for C[C@@H]1CN([C@H](C)CO)C(=O)c2c(c3ccccc3n2C)-c2ccccc2CO[C@H]1CN(C)Cc1cccc(C(F)(F)F)c1 ?
Pf Dd2 inh: -84*; C diff HTS: 3

How did CCCNC(=O)N(C)C[C@@H]1Oc2cc(-c3ccncc3)ccc2S(=O)(=O)N([C@@H](C)CO)C[C@@H]1C do in these assays?
Pf Dd2 inh: 0; T cruzi growth: 30; C diff HTS: -2

Results for C[C@H]1CN([C@@H](C)CO)C(=O)c2cccc(NC(=O)c3nc4ccccc4s3)c2O[C@H]1CN(C)S(C)(=O)=O ?
Pf Dd2 inh: 31; T cruzi growth: 50; C diff HTS: 0

Results for C/C=C/c1ccc([C@H]2[C@@H](CO)N3C(=O)CN(C(=O)Nc4ccc(F)cc4)C[C@@H]23)cc1 ?
Pf Dd2 inh: -32; C diff HTS: -16

What do the screens show for `COC(=O)C(CC#Cc1ccc2c(c1)[C@]1(C(=O)N2)[C@H](c2ccccc2OCCO)N2[C@H](c3ccccc3)[C@H](c3ccccc3)OC(=O)[C@H]2[C@@H]1C(=O)N1CCN(c2ncccn2)CC1)C(=O)OC`?
C diff HTS: 3

Results for Cc1ccc(S(=O)(=O)N(C)C[C@@H]2OCCCC[C@H](C)Oc3ccc(NC(=O)NC4CCCCC4)cc3C(=O)N([C@H](C)CO)C[C@H]2C)cc1 ?
Pf Dd2 inh: -85*; T cruzi growth: 90; C diff HTS: -1

What do the screens show for `C[C@H]1CN([C@@H](C)CO)C(=O)c2cc(Br)cnc2O[C@@H]1CN(C)Cc1ccccn1`?
Pf Dd2 inh: 2; C diff HTS: 4

Results for Cc1ccc(S(=O)(=O)Nc2ccc3c(c2)CC(=O)N([C@H](C)CO)C[C@@H](C)[C@@H](CN(C)Cc2ccc(C(=O)Nc4ccccc4N)cc2)O3)cc1 ?
Pf Dd2 inh: -86*; T cruzi growth: 59; C diff HTS: 2

What do the screens show for `Cc1noc(C)c1S(=O)(=O)Nc1ccc2c(c1)C(=O)N([C@@H](C)CO)C[C@@H](C)[C@H](CN(C)CC1CC1)OCCCC[C@H](C)O2`?
Pf Dd2 inh: -41; T cruzi growth: 42; C diff HTS: -1

What do the screens show for `C[C@@H]1CN([C@H](C)CO)C(=O)c2cccc(NC(=O)CCCCCC(=O)Nc3ccccc3N)c2O[C@H]1CN(C)Cc1ccc(Cl)c(Cl)c1`?
Pf Dd2 inh: -86*; C diff HTS: -10

How did O=C(NC1CCCCC1)[C@@H]1[C@@H](CO)[C@@H]2Cn3c(cccc3=O)[C@@H]2N1CC1CCOCC1 do in these assays?
T cruzi growth: -10; C diff HTS: -2

What do the screens show for `OC[C@H]1CC[C@@H]2O[C@H](CCc3ccc(-c4ccc(F)cc4)cc3)[C@H](n3cc(C4CC4)nn3)C[C@@H]2O1`?
Pf Dd2 inh: -82*; C diff HTS: 3

How did CCC(=O)N(C)C[C@@H]1Oc2cc(C#CC(C)(C)O)ccc2S(=O)(=O)N([C@@H](C)CO)C[C@H]1C do in these assays?
Pf Dd2 inh: 27; T cruzi growth: 14; C diff HTS: 3

How did COc1ccc(S(=O)(=O)Nc2ccc3c(c2)C(=O)N([C@@H](C)CO)C[C@@H](C)[C@@H](CN(C)S(=O)(=O)c2ccc(OC)cc2)OCCCC[C@H](C)O3)cc1 do in these assays?
Pf Dd2 inh: -85*; T cruzi growth: 63; C diff HTS: 0

What do the screens show for `CN(C)C(=O)c1cccc(-c2ccc3c(c2)[C@@H]2[C@@H](CCN2C(=O)c2ccc4c(c2)OCO4)[C@@H](CO)N3)c1`?
Pf Dd2 inh: -1; T cruzi growth: 30; C diff HTS: 4

How did CCS(=O)(=O)N[C@H]1C=C[C@@H](CC(=O)NCc2ccc(F)cc2)O[C@H]1CO do in these assays?
Pf Dd2 inh: 3; T cruzi growth: 1

What do the screens show for `Cc1ccccc1-c1cnc2c(c1)C(=O)N([C@H](C)CO)C[C@@H](C)[C@@H](CN(C)C(=O)CN(C)C)O2`?
Pf Dd2 inh: -8; T cruzi growth: 0; C diff HTS: -8

What do the screens show for `CN(C)CC(=O)N1[C@H](C#N)[C@H](c2ccc(C#CC3CCCCC3)cc2)[C@H]1CO`?
Pf Dd2 inh: -26; T cruzi growth: 93; C diff HTS: 6

What do the screens show for `C[C@H](O)C#Cc1cnc2c(c1)C(=O)N([C@H](C)CO)C[C@@H](C)[C@@H](CN(C)C(=O)Nc1ccc(F)cc1)O2`?
Pf Dd2 inh: 46; T cruzi growth: 4; C diff HTS: 0

Results for C[C@@H]1CN([C@@H](C)CO)C(=O)CCCn2cc(nn2)CO[C@@H]1CN(C)C ?
Pf Dd2 inh: -21; T cruzi growth: -53; C diff HTS: -4

How did C[C@H]1CN([C@@H](C)CO)C(=O)c2cccc(NC(=O)c3ccncc3)c2O[C@@H]1CN(C)Cc1ccc(Cl)c(Cl)c1 do in these assays?
Pf Dd2 inh: -32; T cruzi growth: 94; C diff HTS: 8

How did CCC(=O)N1CC2(CN(C(=O)Nc3ccc(F)cc3)C2)c2c([nH]c3cc(OC)ccc23)[C@@H]1CO do in these assays?
Pf Dd2 inh: -84*; C diff HTS: -2

Results for C[C@H]1CCCCO[C@H](CN(C)C(=O)Nc2ccc(F)cc2)[C@@H](C)CN([C@@H](C)CO)C(=O)c2cc(NC(=O)C3CCCCC3)ccc2O1 ?
Pf Dd2 inh: -86*; T cruzi growth: 75; C diff HTS: -6

What do the screens show for `Cc1ccc(S(=O)(=O)N(C)C[C@@H]2OCCCC[C@@H](C)Oc3ccc(NC(=O)Nc4ccc5c(c4)OCO5)cc3C(=O)N([C@H](C)CO)C[C@@H]2C)cc1`?
Pf Dd2 inh: -82*

What do the screens show for `CCC(=O)N(C)C[C@@H]1Oc2cc(-c3cncnc3)ccc2S(=O)(=O)N([C@@H](C)CO)C[C@H]1C`?
Pf Dd2 inh: 12; T cruzi growth: 17; C diff HTS: -1

What do the screens show for `CO[C@H]1CN(C)C(=O)c2ccc(NC(=O)Nc3ccc(C(F)(F)F)cc3)cc2OC[C@H](C)NC[C@H]1C`?
Pf Dd2 inh: -90*; T cruzi growth: 26

How did C[C@@H]1CN([C@@H](C)CO)C(=O)c2cc(NC(=O)Nc3ccc(F)cc3)ccc2O[C@@H](C)CCCCO[C@@H]1CN(C)C(=O)Nc1ccc2c(c1)OCO2 do in these assays?
Pf Dd2 inh: -89*; C diff HTS: 3

Results for CN1CCN(C(=O)C[C@H]2C[C@@H]3c4cc(NC(=O)Nc5ccc(C(F)(F)F)cc5)ccc4O[C@@H]3[C@@H](CO)O2)CC1 ?
Pf Dd2 inh: -85*; T cruzi growth: 2; C diff HTS: 5
